The source made the active and inactive calls. Rule for the calls: active = hit-call score of the fitted dose curve at least 0.9, where 1 is the maximum; inactive = score below 0.9.
read-out: Tumor necrosis factor (Homo sapiens) (UniProt P01375); experiment: BSK_BT_xTNFa: BioMAP Diversity Plus: BT Assay for Tumor necrosis factor alpha (TNF-alpha) Biomarker Activity (AID 2284230); settings: primary human B cells with PBMC
Summary of the method: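 Human primary co-culture of B cells and peripheral blood mononuclear cells; TNF-alpha in supernatant, 24 h post-dose, Luminex multiplex; DMSO = baseline.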

Tumor necrosis factor (Homo sapiens), sequence (P01375 whole entry, looked up): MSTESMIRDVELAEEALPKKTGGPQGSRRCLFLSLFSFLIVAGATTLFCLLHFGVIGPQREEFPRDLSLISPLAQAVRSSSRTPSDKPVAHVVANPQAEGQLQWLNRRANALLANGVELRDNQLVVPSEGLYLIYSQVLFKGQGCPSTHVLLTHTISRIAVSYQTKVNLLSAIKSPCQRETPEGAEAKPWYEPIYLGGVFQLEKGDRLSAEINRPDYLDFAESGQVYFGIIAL

SMILES	outcome	AC50
CCn1c2ccccc2c2cc(N)ccc21	inactive	
CCCCCCCCCCCCCCCCCC(=O)OCC(CC)CCCC (centres undefined)	inactive	
CCCCC(CC)COCCC#N (centres undefined)	inactive	
CC(=O)Nc1ccccc1O	inactive	
O=C(O)c1cn(-c2ccc(F)cc2)c2cc(N3CCNCC3)c(F)cc2c1=O	inactive	
O=P(c1ccccc1)(c1ccccc1)c1ccccc1	inactive	
CCCCC(CC)COC(=O)/C=C\C(=O)OCC(CC)CCCC (centres undefined)	inactive	
O=C(O)c1cn(C2CC2)c2cc(N3CCNCC3)c(F)cc2c1=O	inactive	
CC(C)(COC(=O)c1ccccc1)COC(=O)c1ccccc1	inactive	
Cc1ccc2n[nH]nc2c1	inactive	
O=C1CCCCCCCCCCCCCCO1		35.8 µM (active)
CC1CCC(C(C)CS)CC1S (centres undefined)	inactive	
CC1COc2ccccc2N1C(=O)C(Cl)Cl (centres undefined)	inactive	
CCCCCCCCC=O	inactive	
O=C1OC2(c3cc(Br)c(O)c(Br)c3Oc3c2cc(Br)c(O)c3Br)c2c(Cl)c(Cl)c(Cl)c(Cl)c21		13.2 µM (active)
BrC1CCC(Br)C(Br)CCC(Br)C(Br)CCC1Br (centres undefined)		28.2 µM (active)

read-out: Vascular cell adhesion molecule 1 (VCAM1), VCAM1 (gene 7412); experiment: BSK_MyoF_VCAM1: BioMAP Diversity Plus: MyoF Assay for Vascular cell adhesion molecule 1 (VCAM1) Biomarker Activity (AID 2284231); settings: primary human lung fibroblasts
Summary of the method: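 MyoF system, lung fibroblasts; 24 h post-dose; VCAM-1 by ELISA; gain-of-signal fit vs DMSO baseline.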

SMILES	outcome	AC50
CC(=O)/C=C/C1=C(C)CCCC1(C)C	inactive	
c1ccc2c(c1)c1cccc3ccc4cccc2c4c31	inactive	
CNC[C@H](O)c1cccc(O)c1	inactive	
CCCCCCCCCC=O	inactive	
CCCCC/C=C/C=C/C=O		34.9 µM (active)
CC(C)c1ccc(C(C)C)cc1	inactive	
CCc1c(C)cc(N)c(CC)c1N	inactive	
CC(=O)O[C@]1(C(C)=O)CC[C@H]2[C@@H]3C[C@H](C)C4=CC(=O)CC[C@]4(C)[C@H]3CC[C@@]21C	inactive	
C=C[Si](OCC)(OCC)OCC	inactive	
Cc1ccc(O)c(C(C)(C)C)c1		34.4 µM (active)
CC(C)Oc1ccccc1O	inactive	
CN(CCOc1ccc(CC2SC(=O)NC2=O)cc1)c1ccccn1 (centres undefined)		3.97 µM (active)
O=C=NC1CCC(CC2CCC(N=C=O)CC2)CC1 (centres undefined)	inactive	
c1ccc2sc(SN(C3CCCCC3)C3CCCCC3)nc2c1	inactive	
O=C(O)C[C@H](O)C[C@H](O)/C=C/c1c(C2CC2)nc2ccccc2c1-c1ccc(F)cc1	inactive	
Cc1ccc(Nc2ccc(O)c3c2C(=O)c2ccccc2C3=O)cc1	inactive	
COC(=O)c1ccc(C)cc1	inactive	
N#Cc1ccc(CC(=NNC(=O)Nc2ccc(OC(F)(F)F)cc2)c2cccc(C(F)(F)F)c2)cc1	inactive	
O=[N+]([O-])c1cc(C(F)(F)F)ccc1Cl	inactive	

SMILES	outcome	AC50
C=C(C)C(=O)O[C@H]1C[C@@H]2CC[C@@]1(C)C2(C)C		33.6 µM (active)
Nc1cc([N+](=O)[O-])ccc1Cl	inactive	
C#C[C@]1(O)CC[C@H]2[C@@H]3CCC4=Cc5oncc5C[C@]4(C)[C@H]3CC[C@@]21C		20 µM (active)
CCn1c2ccccc2c2cc(N)ccc21	inactive	
CCCCCCCCCCCCCCCCCC(=O)OCC(CC)CCCC (centres undefined)	inactive	
CCCCC(CC)COCCC#N (centres undefined)	inactive	
CC(=O)Nc1ccccc1O	inactive	
O=C(O)c1cn(-c2ccc(F)cc2)c2cc(N3CCNCC3)c(F)cc2c1=O	inactive	
O=P(c1ccccc1)(c1ccccc1)c1ccccc1	inactive	
CCCCC(CC)COC(=O)/C=C\C(=O)OCC(CC)CCCC (centres undefined)	inactive	
O=C(O)c1cn(C2CC2)c2cc(N3CCNCC3)c(F)cc2c1=O	inactive	
CC(C)(COC(=O)c1ccccc1)COC(=O)c1ccccc1	inactive	
Cc1ccc2n[nH]nc2c1	inactive	
O=C1CCCCCCCCCCCCCCO1		20 µM (active)
CC1CCC(C(C)CS)CC1S (centres undefined)		8.17 µM (active)
CC1COc2ccccc2N1C(=O)C(Cl)Cl (centres undefined)		20 µM (active)
CCCCCCCCC=O	inactive	
O=C1OC2(c3cc(Br)c(O)c(Br)c3Oc3c2cc(Br)c(O)c3Br)c2c(Cl)c(Cl)c(Cl)c(Cl)c21		5.03 µM (active)
BrC1CCC(Br)C(Br)CCC(Br)C(Br)CCC1Br (centres undefined)	inactive	
